The values that follow come from PubChem BioAssay AID588726 (The Scripps Research Institute Molecular Screening Center, 2011).

In all, about 360,000 compounds went through this assay and about 8,200 (2.3%) were called active. Cut-off read from the data, not from the text of the source: active = inhibition above about 27%; inactive = the rest. Shown is part of a subset that was picked to be rich in actives.

In the test the target is Fructose-bisphosphate aldolase (Mycobacterium tuberculosis (strain ATCC 25618 / H37Rv)) (UniProt P9WQA3). Put plainly: Mtb FBA enzyme inhibitors, primary screen, biochemical, fluorescence, strain H37Rv (AID 588726).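 Note: 0% = vehicle and 100% = reference inhibitor.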 Conditions: purified M. tuberculosis FBA, fluorescence read-out, at 1 µM, stronger effect = higher value.
Sequence of Fructose-bisphosphate aldolase (Mycobacterium tuberculosis (strain ATCC 25618 / H37Rv)) (P9WQA3 whole entry, looked up): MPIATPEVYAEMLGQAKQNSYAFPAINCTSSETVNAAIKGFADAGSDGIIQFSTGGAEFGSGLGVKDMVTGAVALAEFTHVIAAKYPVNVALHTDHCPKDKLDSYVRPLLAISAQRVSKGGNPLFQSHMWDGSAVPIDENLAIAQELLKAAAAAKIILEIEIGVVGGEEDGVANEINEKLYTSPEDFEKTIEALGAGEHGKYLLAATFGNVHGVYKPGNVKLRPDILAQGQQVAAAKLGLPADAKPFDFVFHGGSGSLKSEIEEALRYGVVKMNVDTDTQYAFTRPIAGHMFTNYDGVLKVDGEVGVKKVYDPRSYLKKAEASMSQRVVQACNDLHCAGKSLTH
Consider `CCOC(=O)c1cc2cc(-c3c(C(=O)OCC)oc4cc(O)cc(O)c4c3=O)ccc2o1`, for which the inhibition was 0.2% (inactive).
In the case of `CCOC(=O)c1[nH]c2ccc(OC)cc2c1NC(=O)CCN1CCN(Cc2ccccc2)CC1`, the inhibition was 49.8% (active).
The same measure for `Cc1ccc(S(=O)(=O)Nc2ccc(F)c(S(=O)(=O)N3CCOCC3)c2)cc1`: -0.06% (inactive); for `COCC1CCN(C(=O)c2ccc3oc(Cc4ccccc4)nc3c2)C1` (stereo unspecified): 2.73% (inactive).
For the molecule `COc1ccc2[nH]c3c(c2c1)CCN[C@H]3C`, the inhibition is 0.12% (inactive).
The same measure for `COc1ccc(/C=C/C(=O)OCC(=O)Nc2cccc(Oc3ccccc3)c2)c(OC)c1`: -1.32% (inactive).
Consider `O=[N+]([O-])c1ccc2nc(-c3ccccn3)[nH]c2c1`, for which the inhibition was -3.65% (inactive).
The same measure for `CN1CCc2c(sc3c2c(NCc2ccco2)nc2nnnn23)C1`: 37.5% (active); for `Cc1nc2scc(-c3cccs3)c2c(=O)n1N`: -0.89% (inactive); for `O=C(NCc1ccco1)c1sc2cccc(F)c2c1Cl`: 5.05% (inactive).
The same measure for `C=CCNc1nc(N)c(C(=C(C#N)C#N)c2ccccc2)s1`: 135% (active); for `CCC(C)N(C(=O)Cn1nc(C)c([N+](=O)[O-])c1C)C1CCS(=O)(=O)C1` (stereo unspecified): 1.23% (inactive); for `CCOC(=O)Cc1c(C)nc2c(C#N)c(C)nn2c1C`: 46.4% (active).
On to `O=C(Cn1cnc([N+](=O)[O-])n1)NCCc1ccccc1`, for which the inhibition was 0.01% (inactive).
The figure for `Cc1ccc(Cn2c(=N)c(S(=O)(=O)c3ccc(C)cc3)cc3c(=O)n4ccccc4nc32)cc1` is 3.69% (inactive).
The figure for `CCOc1ccccc1C1CC(c2ccccc2)Nc2nc(N)nn21` (stereo unspecified) is 35.6% (active); for `Cc1nc2nc(COc3ccccc3)[nH]n2c(=O)c1C` it is 0.07% (inactive); for `CCCc1cc(=O)[nH]c(SCC(=O)N2CCN(S(=O)(=O)c3ccc(C)cc3C)CC2)n1` it is -1.1% (inactive).
The same measure for `Cn1c(CCNS(=O)(=O)c2ccc(F)cc2)nnc1SCc1cccnc1`: -0.16% (inactive); for `CCOC(=O)c1cc2cc(C)ccc2[nH]1`: 31.8% (active).
As for `O=C1CN(C(=O)COC(=O)C2CC(=O)N(Cc3ccco3)C2)c2ccccc2N1` (stereo unspecified), the inhibition was 1.16% (inactive).
The same measure for `CN1C(=O)c2ccc(C(=O)Nc3ccc(Br)cn3)cc2C1=O`: -2.34% (inactive).
The figure for `CC(C)c1nc(N2CCOCC2)c(C#N)c2c1COC(C)(C)C2` is 48.2% (active).
On to `COc1cccc(N2CC(NC(=O)c3ccc4ccccc4c3)CC2=O)c1` (stereo unspecified), for which the inhibition was 1.83% (inactive).
For `CCN1CCN(C(=O)Cn2nc(C)n3c(cc4c(OC)cccc43)c2=O)CC1`, the inhibition is 195% (active).
The figure for `O=C(Nc1ccccc1Cl)/C(Cl)=C(\Cl)S(=O)c1ccccc1` (stereo unspecified) is -3.21% (inactive); for `CC(C)CN(C(=O)c1ccc2c(c1)OCO2)C1CCS(=O)(=O)C1` (stereo unspecified) it is -0.95% (inactive).
The figure for `Cc1c(Br)c([N+](=O)[O-])nn1C(C)C(=O)Nc1nccs1` (stereo unspecified) is 0.22% (inactive).
The same measure for `CCc1cc(=O)oc2cc(C)cc(OCC(=O)N3CCC[C@@H]3C(=O)O)c12`: 106% (active); for `Cc1ccc(NS(=O)(=O)c2c(C)[nH]c(C)c2C(=O)N2CCCCC2)c(C)c1`: 1.03% (inactive).
Regarding `Cc1cc(C(=O)NNC(=O)c2cccc(S(=O)(=O)N3CCOCC3)c2)c2ccccc2n1`, the inhibition is -2.38% (inactive).
The figure for `Cc1oc(-c2ccccc2F)nc1CS(=O)(=O)CC(=O)NCCCN(C)C1CCCCC1` is -2.64% (inactive); for `CCOCCCN(C)C1CCN(C(=O)c2oc3ccccc3c2NC(=O)Cc2cccc([N+](=O)[O-])c2)CC1` it is -1.05% (inactive); for `C[C@@H]1C(c2ccc(F)cc2)=NN(c2ccc(Br)cc2)[C@H]1C(=O)N1CCOC1=O` it is 20.3% (inactive).
The same measure for `COc1ccc(CNC(=O)c2ccc(NS(=O)(=O)c3ccc4[nH]c(=O)[nH]c4c3)cc2)cc1OC`: -1.09% (inactive); for `CCOC(=O)C1CCCN(C(=O)CSc2nnc3nc(C)cc(C)n23)C1` (stereo unspecified): 7.69% (inactive); for `CCCCCN1CC(O)=C(c2ccccc2)C1=N`: -3.67% (inactive).
As for `COCCNC(=O)c1ccccc1-c1nc(-c2ccccc2Cl)no1`, the inhibition was 0.39% (inactive).
For `O=C(O)c1ccccc1-c1cccc2nncn12`, the inhibition was 4.68% (inactive).
Consider `CC(=O)Nc1cccc(Nc2ccc(C#N)cc2)c1`, for which the inhibition was 0.34% (inactive).
Consider `CCC1CCCCN1C(=O)CSc1nc2c(c(=O)n1C)SC(C)C2` (stereo unspecified), for which the inhibition was -1.89% (inactive).
As for `CC(Sc1nnc(-c2ccccc2F)n1C1CC1)C(N)=O` (stereo unspecified), the inhibition is -0.8% (inactive).
Consider `C=CC[C@@H](CC(=O)N[C@@H](CO)Cc1ccccc1)C(=O)N[C@H](COC(=O)[C@H](CC=C)CC(=O)OC(C)(C)C)Cc1ccccc1`, for which the inhibition is 3.8% (inactive).
The same measure for `Nc1c(N(CCO)C(=O)C2CCCCC2)c(=O)[nH]c(=O)n1Cc1ccccc1`: 5.19% (inactive).
The same measure for `COc1ccc(/C=N/n2c(C)cc(C)cc2=O)cc1`: 3.54% (inactive); for `Cc1cc(C(=O)COc2ccc(Br)cc2F)c(C)n1C1CC1`: 0.29% (inactive).
The same measure for `COc1ccc(-n2cc(CNC3CCOCC3)c(-c3cccc(F)c3)n2)cc1`: 50.5% (active).
Take `O=C1c2ccccc2C(=O)C1c1ccccc1`: the inhibition was 4.16% (inactive).
The same measure for `O=C(NCc1ccccc1)C1CNCC(C(=O)NCc2ccccc2)C1` (stereo unspecified): -0.79% (inactive).
Take `O=C(NCCCn1ccnc1)C1CCCN(S(=O)(=O)c2cc(Cl)ccc2Cl)C1` (stereo unspecified): the inhibition is -0.78% (inactive).
As for `CCCN1CCN(C(=O)Cn2ncc3ccccc32)CC1`, the inhibition is 2.25% (inactive).
In the case of `Clc1ccc(Cl)c(Oc2ccc(Oc3nc(Cl)ccc3Cl)cc2)n1`, the inhibition is 4.19% (inactive).
With `COc1cc(Cn2c3ccc(NC(=O)CC(C)c4ccccc4)cc3c(=O)n2C)ccc1F` (stereo unspecified), the inhibition was 146% (active).
As to `Cc1cc(-c2cccs2)nc(-n2cccc2)n1`, the inhibition is 2.52% (inactive).
The figure for `CC1(C(=O)NCc2ccco2)Cc2c(-c3ccc4c(c3)OCO4)ccnc2O1` (stereo unspecified) is 46.9% (active); for `COc1ccc(OC)c(-c2c(=O)n(OCc3ccccc3Br)c3ccccc3[n+]2[O-])c1` it is -1.19% (inactive).
With `Cc1ccc(N2C(=O)C3N=NN(CC(=O)N4N=C(c5cccc6ccccc56)CC4c4ccccc4)C3C2=O)cc1` (stereo unspecified), the inhibition is 11.4% (inactive).
The same measure for `CCCn1nc(NS(=O)(=O)c2ccccc2)c2cc3cc(C)ccc3nc21`: -1.36% (inactive); for `CN(C)C(=O)c1coc2nc3ccccc3nc12`: 131% (active); for `CN1C(C(=O)NCc2ccco2)CC2Cn3c(nc4ccccc43)C21` (stereo unspecified): 2.79% (inactive).
The figure for `CC(=O)c1nn(-c2cccc(C(F)(F)F)c2)c(=O)[nH]c1=O` is 2.77% (inactive); for `O=C(COc1cc(Cl)c(Cl)cc1Cl)NC(=O)NC1CCCC1` it is 5.04% (inactive); for `CC1(C)Cc2c(sc(NC(=O)C(=O)N3CCOCC3)c2C#N)CO1` it is 1.66% (inactive).
Consider `Cc1ccc(S(=O)(=O)N2C[C@@H](C)[C@]3(C2)[C@H](O)[C@H](OC(=O)NCc2ccccc2)C[C@H]2C(=O)N(c4ccccc4)C(=O)[C@H]23)cc1`, for which the inhibition was 67.2% (active).
For `COC(=O)COc1ccc2c(=O)c(Oc3ccccc3Br)coc2c1`, the inhibition is -0.49% (inactive).
On to `CC1(C(=O)NCc2ccc(F)c(F)c2)Cc2c(-c3ccc4c(c3)OCO4)ccnc2O1` (stereo unspecified), for which the inhibition is 44.6% (active).
As for `COC(=O)CN1C(=O)[C@H]2[C@@H](/C=C/c3ccccc3)N3C(=O)CN(CC4CC4)C(=O)[C@@]3(Cc3ccccc3)[C@H]2C1=O`, the inhibition is 5.08% (inactive).
The same measure for `CC(=O)NC(Cc1ccc(F)c(F)c1)C(=O)NC1CCN(C(=O)c2ccc(C)cc2)CC1` (stereo unspecified): -2.53% (inactive); for `CC1CC(C)(C)CC2(C1)NC(=O)N(CC(=O)Nc1nccs1)C2=O` (stereo unspecified): 1.81% (inactive).
As to `CC(C)(C)C(=O)Nc1cccc(-c2ccc[nH]2)n1`, the inhibition is 29.7% (active).
The figure for `COC(=O)c1cc(N2CCNCC2)nc2ccccc12` is 12.9% (inactive).
The same measure for `CC(C)CN(C(=O)CSc1ncnc2sccc12)C1CCS(=O)(=O)C1` (stereo unspecified): 2.25% (inactive); for `CN(CCC#N)c1ncnc2scc(-c3ccccc3)c12`: 4.16% (inactive); for `CN(Cc1ccccc1)C(=O)CCNC(=O)Cn1cnc2ccccc2c1=O`: 5.26% (inactive).
The figure for `O=C(N/N=C\c1ccc(-c2ccc(Cl)c(Cl)c2)o1)C(=O)N1CCCC1` is 1.03% (inactive); for `O=C(NCCc1ccccn1)c1cc(-c2ccc(Cl)cc2)nc2ccccc12` it is -0.88% (inactive); for `CN1C(=O)c2ccc(NC(=O)c3c(F)c(F)c(F)c(F)c3F)cc2C1=O` it is 37.5% (active).
As for `CCOc1ccc(C2C(C#N)=C(N)N(N(C)C)C3=C2C(=O)CCC3)cc1` (stereo unspecified), the inhibition is -0.23% (inactive).
Consider `Cc1nc2ccc(S(=O)(=O)NCC(=O)O)cc2s1`, for which the inhibition was 0.49% (inactive).
As to `COc1ccc(-c2cc(C(=O)Nc3ccccc3O)c3ccccc3n2)cc1`, the inhibition was 28.8% (active).
The figure for `Fc1ccc(COc2ccc(-c3nnco3)cc2)cc1` is -0.19% (inactive); for `Cc1cccc(C2c3c(n(C)c(=O)n(C)c3=O)N=C3c4ccccc4C(=O)C32)c1` (stereo unspecified) it is -1.16% (inactive).
For the molecule `CCC(C)n1[nH]c(=O)c2c(C)cc(C)nc21` (stereo unspecified), the inhibition was 2.95% (inactive).
The figure for `COCCCNC(=O)CCc1nc2cccnc2n1Cc1ccc(OC)cc1` is -2.9% (inactive).
As to `O=C1OCC2=C1C(c1ccccc1)CC(=O)N2c1cccc(F)c1` (stereo unspecified), the inhibition is -3.03% (inactive).
In the case of `Nc1nc2cc(Cl)ccc2n1N`, the inhibition is 1.5% (inactive).
With `CC1CCCCN1CCCNC(=O)Cn1ncc2c([nH]c3ccccc32)c1=O` (stereo unspecified), the inhibition is 12% (inactive).
Take `COCCCNC(=O)/C(C#N)=C/c1c(N2CCCCCC2)nc2ccccn2c1=O`: the inhibition is 74.5% (active).
For `CC(C)NC(=O)C(=O)NCCN1CCN(S(=O)(=O)c2ccc(Cl)cc2)CC1`, the inhibition is 2.59% (inactive).
As to `CCOc1cc(/C=N/NC(=O)c2ccc(CSc3nncn3C)cc2)ccc1OCC(=O)N1CCOCC1`, the inhibition is -1.98% (inactive).
As for `Cc1sc2nc(SCCO)n(-c3ccccc3)c(=O)c2c1C`, the inhibition was 1.67% (inactive).

In general, inhibition refers to the change of the read-out against control, counted positive when it falls.
